The values that follow come from PubChem BioAssay AID1210 (NMMLSC, 2008).

SMILES strings stand for the structures. The source made the active and inactive calls.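 The calls were made as follows: active = blocks over 70% of labeled estradiol binding at 10 µM, or over a set limit at 100 nM; inactive = the rest.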

In one experiment the target is Estrogen receptor beta (Homo sapiens) (UniProt Q92731). Briefly: displacement of fluorescent estrogen from ERbeta – cell-based, Cos7 ERbeta-GFP, flow cytometry, primary screen (AID 1210).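 Also: 0% = DMSO vehicle wells and 100% = complete loss of labeled estradiol signal.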 The conditions noted are these: fluorescent estrogen binding, at 10 µM, stronger effect = higher value. (In general: Flow cytometry measures light scatter and fluorescence of single cells or particles in a stream.)
Estrogen receptor beta (Homo sapiens), sequence (Q92731 whole entry, looked up): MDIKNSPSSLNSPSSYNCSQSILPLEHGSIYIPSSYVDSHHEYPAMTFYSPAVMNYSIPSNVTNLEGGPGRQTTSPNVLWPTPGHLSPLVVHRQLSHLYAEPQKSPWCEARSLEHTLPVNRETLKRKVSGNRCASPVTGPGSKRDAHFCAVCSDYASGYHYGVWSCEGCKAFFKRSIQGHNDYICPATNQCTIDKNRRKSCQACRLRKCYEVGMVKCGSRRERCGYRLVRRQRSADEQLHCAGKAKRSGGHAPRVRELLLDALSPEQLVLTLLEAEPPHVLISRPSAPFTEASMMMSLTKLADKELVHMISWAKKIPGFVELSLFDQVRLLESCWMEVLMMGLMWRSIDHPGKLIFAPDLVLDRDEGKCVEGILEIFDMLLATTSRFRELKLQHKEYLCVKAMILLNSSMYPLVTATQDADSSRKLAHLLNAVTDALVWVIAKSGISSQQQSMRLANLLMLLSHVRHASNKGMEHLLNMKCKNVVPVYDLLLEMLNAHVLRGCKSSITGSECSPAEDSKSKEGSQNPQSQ
Turning to `C=C1C2C[C@H](O)C(C)(C)[C@@]2(O)[C@H](O)C[C@]23C[C@@](C)(O)[C@H](CC[C@H]12)[C@H]3O` (stereo partly specified), the inhibition was 70% (inactive).
As to `CCOc1ccc(CC2S/C(=N/c3ccccn3)NC2=O)cc1` (stereo unspecified), the inhibition was 16% (inactive).
As for `COc1ccc(C2CC(c3c(-c4ccccc4)c4cc(Cl)ccc4[nH]c3=O)=NN2S(C)(=O)=O)cc1OC` (stereo unspecified), the inhibition is 1% (inactive).
On to `Cc1ccc(/C=c2\sc3nc(-c4ccco4)nn3c2=O)o1`, for which the inhibition was 61% (inactive).
As to `CN1C(=O)CSc2ccc(NC(=O)N3CCC(N4CCCCC4)CC3)cc21`, the inhibition is 30% (inactive).
Still for that read-out and setting: next, `CCCCNS(=O)(=O)c1ccc(NC(=O)C(Sc2ccccc2)c2ccccc2)cc1` (stereo unspecified): 41% (inactive); `N=c1c(C(=O)NCc2ccc(F)cc2)cc2c(=O)n3ccccc3nc2n1Cc1cccnc1`: 30% (inactive); `Cc1ccsc1/C=C(\C(=O)c1ccc(OC(C)C)cc1)c1nc2ccccc2o1`: 34% (inactive).
With `CCOC(=O)C1=c2/c(=C/c3ccccc3OC)c(N)c(C#N)n2C(=O)C(c2ccccc2OC)S1` (stereo unspecified), the inhibition was 34% (inactive).
Turning to `CCOC(=O)c1c(C)oc2c1c(C=NC1CCS(=O)(=O)C1)c(O)c1ccccc12` (stereo unspecified), the inhibition was 38% (inactive).
The same measure, in the same setting: next, `Cc1ccc(Oc2cc(N3CCOCC3)nc(-c3ccccc3)n2)cc1`: 35% (inactive); `Nc1cc2sc(-c3ccc(C(=O)O)cc3)nc2cc1Cl`: 22% (inactive); `COC(=O)c1ccc(CC(=O)c2ccc(O)cc2O)o1`: 44% (inactive).
Same read-out and setting: next, `NC(=O)c1cccc2c1C(=O)N(C1CCCCC1)C2`: 3% (inactive).
Take `O=C(COC(=O)CN1C(=O)c2ccccc2C1=O)Nc1ncc(Cl)cc1Cl`: the inhibition was 33% (inactive).
Turning to `CCn1c(SCC(=O)Nc2ccc3c(c2)oc2ccccc23)nnc1-c1ccc(N)cc1`, the inhibition was 56% (inactive).
Take `CC(=O)c1ccc2c(c1)C1C=CCC1C(c1ccc(S(=O)(=O)N3CCOCC3)cc1)N2` (stereo unspecified): the inhibition was 78% (active).
The same measure, in the same setting: next, `O=C(O)c1ccc(NS(=O)(=O)c2ccc3c(c2)C2C=CCC2C(c2ccccc2F)N3)cc1` (stereo unspecified): 7% (inactive); `COc1ccc2c(c1)C1C=CCC1C(c1cc3c(cc1Br)OCO3)N2` (stereo unspecified): 0% (inactive).
The same measure, in the same setting: next, `Nc1ccc(-c2cc(-c3ccc(N)cc3)nc(-c3ccccc3)n2)cc1`: 43% (inactive).
Still for that read-out and setting: next, `COc1ccc2c(c1)[nH]c1c(=O)n(N)cnc12`: 4% (inactive).
For `O=c1cc(-c2ccccc2Cl)oc2c(Br)ccc(O)c12`, the inhibition was 33% (inactive).
Regarding `Cc1ccccc1Nc1nnc(SCC(=O)NCc2ccco2)s1`, the inhibition is 26% (inactive).
For the molecule `CC1(C)CCCN(C(=O)c2coc(=O)c(Br)c2)C1`, the inhibition was 49% (inactive).
On the same count and under the same terms, to `Oc1ccc(C2=Nn3c(nnc3-c3ccco3)SC2)cc1O` belongs 32% (inactive); to `Cc1ccc(Cc2cncc(O)c2)cc1S(=O)(=O)O`, 0% (inactive); to `CSC1=N/C(=C\c2ccc(Br)o2)C(=O)S1`, 26% (inactive).
On to `O=C(NCc1ccco1)c1cc2ccc(O)cc2oc1=O`, for which the inhibition was 44% (inactive).
Consider `O=C(c1cccs1)N1N=C(c2ccc(O)cc2)CC1c1ccccc1` (stereo unspecified), for which the inhibition was 68% (inactive).
Take `CCn1nnc(NC(=O)CSc2ccc(Cl)cc2)n1`: the inhibition is 13% (active).
In the case of `COc1ccc2c(c1)c(=O)oc1cc(OCC(=O)N3CCC(C)CC3)ccc12`, the inhibition was 52% (inactive).
On to `CCOC(=O)c1sc(NC(=O)c2ccc3ncsc3c2)nc1C`, for which the inhibition was 21% (inactive).
As to `CC(=O)Nc1ccc(N=Cc2nc(-c3ccc(C)cc3)oc2O)cc1`, the inhibition is 68% (inactive).
Consider `COc1cc2c(cc1OC)C(Cc1ccc(O)cc1)N(C)CC2` (stereo unspecified), for which the inhibition is 56% (inactive).
With `Oc1ccc(-c2[nH]nc(-c3ccccc3)c2-c2nc3ccccc3[nH]2)cc1`, the inhibition was 33% (inactive).
With `O=[N+]([O-])c1cc(/C=N/N2CCN(C3c4ccccc4-c4ccccc43)CC2)ccc1Cl`, the inhibition was 21% (inactive).
On the same count and under the same terms, to `CC(=O)N1c2ccc(Cl)cc2C2C=CCC2C1c1cccc2ccccc12` (stereo unspecified) belongs 51% (inactive); to `O=C(Cn1c(=O)n(Cc2ccco2)c(=O)c2c3c(sc21)CCCCC3)Nc1ccccc1`, 37% (inactive).

Still in this experiment, the particulars now being: fluorescent estrogen binding, ligand binding inhibition, at 0.1 µM, stronger effect = higher value.
With `C=C1C2C[C@H](O)C(C)(C)[C@@]2(O)[C@H](O)C[C@]23C[C@@](C)(O)[C@H](CC[C@H]12)[C@H]3O` (stereo partly specified), the inhibition was 1%.
On to `CCOc1ccc(CC2S/C(=N/c3ccccn3)NC2=O)cc1` (stereo unspecified), for which the inhibition was 15%.
`COc1ccc(C2CC(c3c(-c4ccccc4)c4cc(Cl)ccc4[nH]c3=O)=NN2S(C)(=O)=O)cc1OC` (stereo unspecified) showed an inhibition of 64%.
In turn, `Cc1ccc(/C=c2\sc3nc(-c4ccco4)nn3c2=O)o1` returned an inhibition of 27%.
`CN1C(=O)CSc2ccc(NC(=O)N3CCC(N4CCCCC4)CC3)cc21`: the inhibition was found to be 19%.
Same read-out and setting: next, `CCCCNS(=O)(=O)c1ccc(NC(=O)C(Sc2ccccc2)c2ccccc2)cc1` (stereo unspecified): 14%; `N=c1c(C(=O)NCc2ccc(F)cc2)cc2c(=O)n3ccccc3nc2n1Cc1cccnc1`: 34%.
On the same count and under the same terms, next, `Cc1ccsc1/C=C(\C(=O)c1ccc(OC(C)C)cc1)c1nc2ccccc2o1`: 60%.
The same measure, in the same setting: to `CCOC(=O)C1=c2/c(=C/c3ccccc3OC)c(N)c(C#N)n2C(=O)C(c2ccccc2OC)S1` (stereo unspecified) belongs 46%; to `CCOC(=O)c1c(C)oc2c1c(C=NC1CCS(=O)(=O)C1)c(O)c1ccccc12` (stereo unspecified), 11%.
Molecule `Cc1ccc(Oc2cc(N3CCOCC3)nc(-c3ccccc3)n2)cc1` displayed an inhibition of 15%.
On the same count and under the same terms, to `Nc1cc2sc(-c3ccc(C(=O)O)cc3)nc2cc1Cl` belongs 44%; to `COC(=O)c1ccc(CC(=O)c2ccc(O)cc2O)o1`, 20%; to `NC(=O)c1cccc2c1C(=O)N(C1CCCCC1)C2`, 4%.
On the same count and under the same terms, to `O=C(COC(=O)CN1C(=O)c2ccccc2C1=O)Nc1ncc(Cl)cc1Cl` belongs 16%.
On to `CCn1c(SCC(=O)Nc2ccc3c(c2)oc2ccccc23)nnc1-c1ccc(N)cc1`, for which the inhibition came out at 18%.
Consider `CC(=O)c1ccc2c(c1)C1C=CCC1C(c1ccc(S(=O)(=O)N3CCOCC3)cc1)N2` (stereo unspecified), for which the inhibition came to 17%.
On the same count and under the same terms, next, `O=C(O)c1ccc(NS(=O)(=O)c2ccc3c(c2)C2C=CCC2C(c2ccccc2F)N3)cc1` (stereo unspecified): 9%.
Same read-out and setting: to `COc1ccc2c(c1)C1C=CCC1C(c1cc3c(cc1Br)OCO3)N2` (stereo unspecified) belongs 41%; to `Nc1ccc(-c2cc(-c3ccc(N)cc3)nc(-c3ccccc3)n2)cc1`, 29%; to `COc1ccc2c(c1)[nH]c1c(=O)n(N)cnc12`, 30%.
The same measure, in the same setting: to `O=c1cc(-c2ccccc2Cl)oc2c(Br)ccc(O)c12` belongs 19%; to `Cc1ccccc1Nc1nnc(SCC(=O)NCc2ccco2)s1`, 18%.
Turning to `CC1(C)CCCN(C(=O)c2coc(=O)c(Br)c2)C1`, the inhibition amounted to 18%.
Still for that read-out and setting: to `Oc1ccc(C2=Nn3c(nnc3-c3ccco3)SC2)cc1O` belongs 1%; to `Cc1ccc(Cc2cncc(O)c2)cc1S(=O)(=O)O`, 13%; to `CSC1=N/C(=C\c2ccc(Br)o2)C(=O)S1`, 43%.
Molecule `O=C(NCc1ccco1)c1cc2ccc(O)cc2oc1=O` came in with an inhibition of 38%.
In the case of `O=C(c1cccs1)N1N=C(c2ccc(O)cc2)CC1c1ccccc1` (stereo unspecified), the inhibition is 23%.
Consider `CCn1nnc(NC(=O)CSc2ccc(Cl)cc2)n1`, for which the inhibition was 68%.
Take `COc1ccc2c(c1)c(=O)oc1cc(OCC(=O)N3CCC(C)CC3)ccc12`: the inhibition worked out at 35%.
`CCOC(=O)c1sc(NC(=O)c2ccc3ncsc3c2)nc1C`: the inhibition turned out to be 24%.
Same read-out and setting: to `CC(=O)Nc1ccc(N=Cc2nc(-c3ccc(C)cc3)oc2O)cc1` belongs 56%; to `COc1cc2c(cc1OC)C(Cc1ccc(O)cc1)N(C)CC2` (stereo unspecified), 6%.
For the molecule `Oc1ccc(-c2[nH]nc(-c3ccccc3)c2-c2nc3ccccc3[nH]2)cc1`, the inhibition stood at 21%.
On the same count and under the same terms, next, `O=[N+]([O-])c1cc(/C=N/N2CCN(C3c4ccccc4-c4ccccc43)CC2)ccc1Cl`: 2%; `CC(=O)N1c2ccc(Cl)cc2C2C=CCC2C1c1cccc2ccccc12` (stereo unspecified): 6%.
Still for that read-out and setting: to `O=C(Cn1c(=O)n(Cc2ccco2)c(=O)c2c3c(sc21)CCCCC3)Nc1ccccc1` belongs 39%.

Broadly, the inhibition is the relative decrease from the control value, in per cent.
